Reference: PubChem BioAssay (NCATS)
Results filed as inconclusive are left out. Entries that show only a call come without a potency. Active and inactive are the calls of the source. Calls follow the shape of the dose curve; as a rule, active = well fitted curve in the direction sought with a large enough effect; inconclusive = small, poorly fitted or top-dose-only effect, or another doubt; inactive = no such curve, though single readings can be large; an effect the other way counts as inactive or inconclusive.

Assays:
[1] = Quantitative High-Throughput drug screen in 47 multiple myeloma cell lines against the NCATS MIPE library collection: JIM3_ECACC cell viability assay (AID 1918963; also: nearly all actives have a fitted effect of over 35% in size)
In short: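 Steps: seed 500 cells per well; pin-transfer MIPE 4.0 library; incubate 48 h at 37C, 5% CO2, humidified; add CellTiter-Glo, 5 min room temperature; read luminescence.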

[2] = Quantitative High-Throughput drug screen in 47 multiple myeloma cell lines against the NCATS MIPE library collection: INA6_PLB cell viability assay (AID 1918965; also: nearly all actives have a fitted effect of over 55% in size)
In short: (§1)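 CellTiter-Glo luminescence (ATP) after 48 h compound exposure, 37C/5% CO2; 500 cells/well; MIPE 4.0 approved/investigational drugs pinned in; DMSO = 100%, media only = 0% viability.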

[3] = Quantitative High-Throughput drug screen in 47 multiple myeloma cell lines against the NCATS MIPE library collection: H1112_PLB cell viability assay (AID 1918967; also: nearly all actives have a fitted effect of over 30% in size)
In short: (§2)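 Inhibition of cell viability is measured here. Each line was plated at 500 cells per well, treated with MIPE 4.0 drugs, kept 48 hours at 37C, then assayed for ATP content by CellTiter-Glo luminescence.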

[4] = Quantitative High-Throughput drug screen in 47 multiple myeloma cell lines against the NCATS MIPE library collection: Karpas25_ECACC cell viability assay (AID 1918968; also: nearly all actives have a fitted effect of over 35% in size)
In short: as §2

[5] = Quantitative High-Throughput drug screen in 47 multiple myeloma cell lines against the NCATS MIPE library collection: KMS26_JCRB cell viability assay (AID 1918975); also: nearly all actives have a fitted effect of over 45% in size
In short: (§3)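 Viability readout: CellTiter-Glo luminescence following 5 min room-temperature incubation with reagent. Prior exposure: 48 h, 37C, humidified 5% CO2, 500 cells per well.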

[6] = Quantitative High-Throughput drug screen in 47 multiple myeloma cell lines against the NCATS MIPE library collection: MOLP8_DSMZ cell viability assay (AID 1918977); also: nearly all actives have a fitted effect of over 45% in size
In short: (§4)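 500 cells/well; MIPE 4.0 drugs pin-transferred; 48 h, 37C, 5% CO2. CellTiter-Glo, 5 min RT, luminescence. Controls: DMSO 100%, media 0%.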

[7] = Quantitative High-Throughput drug screen in 47 multiple myeloma cell lines against the NCATS MIPE library collection: NCIH929_DSMZ cell viability assay (AID 1918978); also: nearly all actives have a fitted effect of over 35% in size
In short: as §4

[8] = Quantitative High-Throughput drug screen in 47 multiple myeloma cell lines against the NCATS MIPE library collection: MM1S_ATCC cell viability assay (AID 1918980); also: nearly all actives have a fitted effect of over 45% in size
In short: as §4

[9] = Quantitative High-Throughput drug screen in 47 multiple myeloma cell lines against the NCATS MIPE library collection: MM1R_ATCC cell viability assay (AID 1918981); also: nearly all actives have a fitted effect of over 35% in size
In short: as §4

[10] = Quantitative High-Throughput drug screen in 47 multiple myeloma cell lines against the NCATS MIPE library collection: LP1_DSMZ cell viability assay (AID 1918982); also: nearly all actives have a fitted effect of over 35% in size
In short: as §4

[11] = Quantitative High-Throughput drug screen in 47 multiple myeloma cell lines against the NCATS MIPE library collection: JIM1_ECACC cell viability assay (AID 1918964)
In short: as §2

[12] = Quantitative High-Throughput drug screen in 47 multiple myeloma cell lines against the NCATS MIPE library collection: JJN3_DSMZ cell viability assay (AID 1918966; also: nearly all actives have a fitted effect of over 50% in size)
In short: as §2

[13] = Quantitative High-Throughput drug screen in 47 multiple myeloma cell lines against the NCATS MIPE library collection: KMS27_JCRB cell viability assay (AID 1918970); also: nearly all actives have a fitted effect of over 30% in size
In short: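 KMS27_JCRB myeloma cells, 500 per well, exposed 48 h at 37 C, 5% CO2 to MIPE 4.0 compounds. Viability from ATP by CellTiter-Glo luminescence, normalized to DMSO (100%) and medium-only (0%) wells.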

[14] = Quantitative High-Throughput drug screen in 47 multiple myeloma cell lines against the NCATS MIPE library collection: KMS12BM_JCRB cell viability assay (AID 1918971); also: nearly all actives have a fitted effect of over 35% in size
In short: as §3

[15] = Quantitative High-Throughput drug screen in 47 multiple myeloma cell lines against the NCATS MIPE library collection: KMS12PE_JCRB cell viability assay (AID 1918972); also: nearly all actives have a fitted effect of over 30% in size; as to viability: series mostly up to about 46 µM
In short: as §1

[16] = Quantitative High-Throughput drug screen in 47 multiple myeloma cell lines against the NCATS MIPE library collection: KMS20_JCRB cell viability assay (AID 1918973); also: nearly all actives have a fitted effect of over 45% in size
In short: as §2

[17] = Quantitative High-Throughput drug screen in 47 multiple myeloma cell lines against the NCATS MIPE library collection: OCIMY1_PLB cell viability assay (AID 1918979); also: nearly all actives have a fitted effect of over 35% in size; as to viability: series mostly up to about 46 µM
In short: as §4

[18] = Quantitative High-Throughput drug screen in 47 multiple myeloma cell lines against the NCATS MIPE library collection: MMM1_PLB cell viability assay (AID 1918976); also: nearly all actives have a fitted effect of over 35% in size
In short: as §4
Potency is read from the fitted curve at half-maximal effect.

Row | Structure (SMILES) | Potency [1] | Potency [2] | Potency [3] | Potency [4] | Potency [5] | Potency [6] | Potency [7] | Potency [8] | Potency [9] | Potency [10] | Potency [11] | Potency [12] | Potency [13] | Potency [14] | Potency [15] | Potency [16] | Potency [17] | Potency [18]
1 | CCC1(c2ccccc2)C(=O)NCNC1=O | 4.69 µM (active) | 3.32 µM (active) | 2.96 µM (active) | 1.66 µM (active) | inactive | inactive | 1.32 µM (active) | 1.05 µM (active) | inactive | inactive |  |  |  |  |  |  |  | 
2 | Cc1ccc(C(=O)Nc2ccc(S(=O)(=O)O)c3cc(S(=O)(=O)O)cc(S(=O)(=O)O)c23)cc1NC(=O)c1cccc(NC(=O)Nc2cccc(C(=O)Nc3cc(C(=O)Nc4ccc(S(=O)(=O)O)c5cc(S(=O)(=O)O)cc(S(=O)(=O)O)c45)ccc3C)c2)c1 | 16.6 µM (active) | 4.69 µM (active) |  | inactive |  | inactive | inactive |  | inactive | inactive | inactive | inactive | inactive | inactive | inactive |  |  | 
3 | CN(C)C(=O)C(CCN1CCC(O)(c2ccc(Cl)cc2)CC1)(c1ccccc1)c1ccccc1 | 20.9 µM (active) | 18.7 µM (active) |  | 18.7 µM (active) | 16.6 µM (active) |  | 23.5 µM (active) | 20.9 µM (active) | 20.9 µM (active) |  |  | 18.7 µM (active) | inactive |  | inactive | 14.8 µM (active) |  | 
4 | COc1cc2nc(N3CCN(C(=O)c4ccco4)CC3)nc(N)c2cc1OC | 9.35 µM (active) | 8.33 µM (active) | 16.6 µM (active) | 7.43 µM (active) |  | 20.9 µM (active) | 8.33 µM (active) | 20.9 µM (active) | 26.4 µM (active) |  |  |  | 9.35 µM (active) |  | 7.43 µM (active) | 8.33 µM (active) |  | 
5 | COc1nc(C)nc(Cl)c1NC1=NCCN1 | inactive |  | 7.43 µM (active) | 9.35 µM (active) | inactive |  | 10.5 µM (active) | 26.4 µM (active) | inactive | inactive | inactive |  | inactive | inactive | inactive | 9.35 µM (active) |  | 
6 | NC(CO)C(=O)NNCc1ccc(O)c(O)c1O (stereo not given) | inactive | inactive | inactive | inactive | 33.2 µM (active) | 10.5 µM (active) | inactive |  | 11.8 µM (active) | 20.9 µM (active) |  | 11.8 µM (active) | inactive | 20.9 µM (active) | inactive |  |  | 
7 | Nc1c2c(nc3ccccc13)CCCC2 | inactive |  | inactive | inactive |  |  | inactive | 11.8 µM (active) |  | inactive | inactive | 5.26 µM (active) | inactive |  | inactive |  |  | 
8 | CN(C)CCCN1c2ccccc2CCc2ccc(Cl)cc21 | 4.69 µM (active) |  | 0.833 µM (active) | 0.743 µM (active) | 1.66 µM (active) |  | 0.469 µM (active) | 0.743 µM (active) | 1.48 µM (active) |  | 9.35 µM (active) |  | 14.8 µM (active) | 18.7 µM (active) | 11.8 µM (active) | 1.87 µM (active) |  | 
9 | O=C(c1ccc(F)cc1)C1CCN(CCn2c(=O)[nH]c3ccccc3c2=O)CC1 | inactive | 20.9 µM (active) | inactive |  | inactive |  | inactive |  | inactive | inactive | inactive |  | inactive | inactive | inactive |  | inactive | 
10 | O=C1Cc2cc(CCN3CCN(c4nsc5ccccc45)CC3)c(Cl)cc2N1 | 23.5 µM (active) | 18.7 µM (active) | 23.5 µM (active) | 18.7 µM (active) |  |  | 23.5 µM (active) |  | 20.9 µM (active) |  | inactive |  | 8.33 µM (active) | 20.9 µM (active) |  |  | 20.9 µM (active) | 
11 | CC(C)(C)C(=O)Oc1ccc(S(=O)(=O)Nc2ccccc2C(=O)NCC(=O)O)cc1 | inactive |  | 18.7 µM (active) |  | inactive |  |  |  | inactive | inactive | inactive |  | inactive | inactive | inactive |  | inactive | 
12 | O=c1[nH]cc(F)c(=O)[nH]1 | 20.9 µM (active) | 5.26 µM (active) | inactive |  | inactive |  |  | 14.8 µM (active) | 10.5 µM (active) | 14.8 µM (active) |  |  |  |  | 4.69 µM (active) |  |  | 
13 | CC1COc2c(N3CCN(C)CC3)c(F)cc3c(=O)c(C(=O)O)cn1c23 (stereo not given) | inactive |  | inactive | inactive | inactive | inactive | inactive |  | inactive | inactive | inactive | inactive | 18.7 µM (active) | inactive |  |  |  | 
14 | CC1(CN2CCC(n3c(=O)[nH]c4ccccc43)CC2)OCc2ccccc2-n2cccc21 (stereo not given) | inactive | 14.8 µM (active) | 8.33 µM (active) | 13.2 µM (active) | 5.9 µM (active) |  |  | 7.43 µM (active) | 2.64 µM (active) |  |  |  |  | 16.6 µM (active) | inactive |  | inactive | 5.9 µM (active)
15 | CCOC(=O)c1ncn2c1CN(C)C(=O)c1cc(F)ccc1-2 | inactive | inactive | inactive | inactive |  |  | inactive | 18.7 µM (active) | 18.7 µM (active) | inactive | inactive |  |  | 5.9 µM (active) | inactive |  |  | 
16 | CCC1(C)CC(=O)NC1=O (stereo not given) | inactive | inactive | inactive | inactive | inactive |  | inactive | inactive | inactive |  |  |  | inactive | 1.18 µM (active) | inactive |  |  | inactive
17 | CC[N+](CC)(CC)CCOc1cccc(OCC[N+](CC)(CC)CC)c1OCC[N+](CC)(CC)CC | inactive |  | inactive | inactive | inactive |  | inactive | inactive | inactive | inactive | inactive | inactive |  |  |  |  | inactive | 
18 | NC(=O)OCC(COC(N)=O)c1ccccc1 | inactive | inactive | inactive |  |  |  | inactive | 5.9 µM (active) | inactive | inactive |  |  | inactive | inactive | inactive | inactive |  | 
19 | CC(=O)OCC(CCn1cnc2cnc(N)nc21)COC(C)=O | inactive | inactive | inactive | inactive | inactive | inactive | inactive |  | inactive | inactive | inactive |  |  | inactive | inactive | inactive | inactive | 
20 | NCCCCCC(=O)O | inactive |  | inactive | inactive | inactive | inactive | inactive | 16.6 µM (active) | inactive | inactive | inactive | 0.0187 µM (active) |  | inactive |  | inactive |  | 0.296 µM (active)
21 | Clc1ccc2c(c1)C(N1CCNCC1)=Nc1ccccc1O2 | 26.4 µM (active) |  |  | 14.8 µM (active) |  | inactive | 20.9 µM (active) | 7.43 µM (active) |  |  | inactive |  |  |  | inactive | 20.9 µM (active) | inactive | 
22 | OCCN1CCN(CCCN2c3ccccc3Sc3ccc(C(F)(F)F)cc32)CC1 | 26.4 µM (active) | 16.6 µM (active) | 23.5 µM (active) | 2.96 µM (active) | 20.9 µM (active) |  | 20.9 µM (active) | 2.96 µM (active) |  | 18.7 µM (active) | 16.6 µM (active) |  |  |  | 9.35 µM (active) | 16.6 µM (active) |  | 
23 | N[C@@H](Cc1c[nH]c2ccc(O)cc12)C(=O)O |  |  |  |  |  |  |  |  |  |  |  |  |  |  |  |  |  | 18.7 µM (active)
24 | OCCN(CCO)c1nc(N2CCCCC2)c2nc(N(CCO)CCO)nc(N3CCCCC3)c2n1 |  |  |  |  |  |  |  |  |  |  |  |  |  |  |  |  |  | 23.5 µM (active)
